# Reference: PubChem BioAssay AID1159580 (chemical genetic matrix, 2015)
# Among all 5,500 compounds or so, about 2,000 (36%) were called active. Inconclusive results (about 18%) are left out. This is one part of the list. Unmarked numbers belong to inactive results. Rule as the data show it: active = normalized growth mostly below about 0.91 (no sharp cut-off); inconclusive = no clear call, values can overlap the other calls; inactive = mostly above about 0.92.
# Assay: chemical genetic growth profiling, strain panel (AID 1159580);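 also: tested at 20 µM; growth read once vehicle control cultures reached saturation at 30 °C; 1 = growth at the plate median or of vehicle wells; lower values mean less growth of the strain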
# Details: S. cerevisiae deletion strains, growth OD
smiles,measurement,setting,value
COc1c2c(c(CC=C(C)C)c3oc(=O)c(-c4ccc(O)cc4)c(O)c13)OC(C)(C)C=C2,normalized growth,"locus YAL013W, strain DEP1, stronger effect = lower value",0.307 (active)
same,normalized growth,"locus YAL021C, strain ccr4, stronger effect = lower value",0.989
same,normalized growth,"locus YAL026C, strain drs2, stronger effect = lower value",0.87 (active)
same,normalized growth,"locus YAL030W, strain snc1, stronger effect = lower value",0.916 (active)
same,normalized growth,"locus YBL061C, strain skt5, stronger effect = lower value",0.846 (active)
same,normalized growth,"locus YBR009C, strain hhf1, stronger effect = lower value",0.656 (active)
same,normalized growth,"locus YBR021W, strain FUR4, stronger effect = lower value",0.849
same,normalized growth,"locus YBR023C, strain chs3, stronger effect = lower value",0.854 (active)
same,normalized growth,"locus YBR171W, strain sec66, stronger effect = lower value",0.989
same,normalized growth,"locus YBR229C, strain ROT2, stronger effect = lower value",0.997
same,normalized growth,"locus YBR231C, strain swc5, stronger effect = lower value",0.857 (active)
same,normalized growth,"locus YBR279W, strain paf1, stronger effect = lower value",0.972
same,normalized growth,"locus YCL011C, strain gbp2, stronger effect = lower value",0.759 (active)
same,normalized growth,"locus YCL016C, strain dcc1, stronger effect = lower value",0.938
same,normalized growth,"locus YCL029C, strain bik1, stronger effect = lower value",0.677 (active)
same,normalized growth,"locus YCL061C, strain MRC1, stronger effect = lower value",0.816 (active)
same,normalized growth,"locus YCL069W, strain vba3, stronger effect = lower value",0.812 (active)
same,normalized growth,"locus YCR088W, strain abp1, stronger effect = lower value",0.944
same,normalized growth,"locus YDL005C, strain med2, stronger effect = lower value",0.925
same,normalized growth,"locus YDL035C, strain GPR1, stronger effect = lower value",0.861
same,normalized growth,"locus YDL040C, strain nat1, stronger effect = lower value",0.992
same,normalized growth,"locus YDL074C, strain BRE1, stronger effect = lower value",0.325 (active)
same,normalized growth,"locus YDL101C, strain DUN1, stronger effect = lower value",0.862 (active)
same,normalized growth,"locus YDL185W, strain tfp1, stronger effect = lower value",1.02
same,normalized growth,"locus YDL192W, strain arf1, stronger effect = lower value",0.414 (active)
same,normalized growth,"locus YDR001C, strain nth1, stronger effect = lower value",0.989
same,normalized growth,"locus YDR069C, strain doa4, stronger effect = lower value",1.01
same,normalized growth,"locus YDR101C, strain arx1, stronger effect = lower value",0.775 (active)
same,normalized growth,"locus YDR137W, strain rgp1, stronger effect = lower value",0.819 (active)
same,normalized growth,"locus YDR150W, strain NUM1, stronger effect = lower value",1.01
same,normalized growth,"locus YDR159W, strain sac3, stronger effect = lower value",0.383 (active)
same,normalized growth,"locus YDR162C, strain NBP2, stronger effect = lower value",0.642 (active)
same,normalized growth,"locus YDR195W, strain ref2",0.459 (active)
same,normalized growth,"locus YDR297W, strain sur2, stronger effect = lower value",0.847 (active)
same,normalized growth,"locus YDR318W, strain mcm21, stronger effect = lower value",0.681 (active)
same,normalized growth,"locus YDR334W, strain swr1, stronger effect = lower value",0.99
same,normalized growth,"locus YDR335W, strain msn5, stronger effect = lower value",0.851 (active)
same,normalized growth,"locus YDR388W, stronger effect = lower value",0.912 (active)
same,normalized growth,"locus YDR392W, strain spt3, stronger effect = lower value",0.103 (active)
same,normalized growth,"locus YDR502C, strain sam2, stronger effect = lower value",0.768 (active)
same,normalized growth,"locus YEL003W, strain gim4, stronger effect = lower value",0.766 (active)
same,normalized growth,"locus YEL037C, strain rad23, stronger effect = lower value",0.992
same,normalized growth,"locus YEL061C, strain CIN8 (second series), stronger effect = lower value",0.765 (active)
same,normalized growth,"locus YER015W, strain faa2, stronger effect = lower value",0.845 (active)
same,normalized growth,"locus YER016W, strain bim1, stronger effect = lower value",0.969
same,normalized growth,"locus YER110C, stronger effect = lower value",0.938
same,normalized growth,"locus YER111C, strain swi4, stronger effect = lower value",0.518 (active)
same,normalized growth,"locus YER155C, strain BEM2 (second series), stronger effect = lower value",0.536 (active)
same,normalized growth,"locus YER155C, strain BEM2, stronger effect = lower value",0.277 (active)
same,normalized growth,"locus YER167W, strain BCK2, stronger effect = lower value",0.806 (active)
same,normalized growth,"locus YFR010W, strain ubp6, stronger effect = lower value",0.977
same,normalized growth,"locus YGL078C, strain dbp3, stronger effect = lower value",0.98
same,normalized growth,"locus YGL086W, strain mad1, stronger effect = lower value",0.683 (active)
same,normalized growth,"locus YGL167C, strain pmr1, stronger effect = lower value",0.976
same,normalized growth,"locus YGL173C, strain kem1, stronger effect = lower value",0.9 (active)
same,normalized growth,"locus YGL227W, strain vid30, stronger effect = lower value",0.765 (active)
same,normalized growth,"locus YGL240W, strain doc1, stronger effect = lower value",0.903
same,normalized growth,"locus YGL248W, strain PDE1, stronger effect = lower value",0.763 (active)
same,normalized growth,"locus YGL253W, strain hxk2, stronger effect = lower value",0.838 (active)
same,normalized growth,"locus YGR078C, strain PAC10, stronger effect = lower value",0.633 (active)
same,normalized growth,"locus YGR135W, strain pre9, stronger effect = lower value",0.907
same,normalized growth,"locus YGR229C, strain SMI1, stronger effect = lower value",0.409 (active)
same,normalized growth,"locus YGR252W, strain gcn5, stronger effect = lower value",0.696 (active)
same,normalized growth,"locus YHR013C, strain ard1, stronger effect = lower value",1.03
same,normalized growth,"locus YHR027C, strain rpn1, stronger effect = lower value",0.942
same,normalized growth,"locus YHR079C, strain IRE1 (second series), stronger effect = lower value",0.868 (active)
same,normalized growth,"locus YHR094C, strain hxt1, stronger effect = lower value",0.832 (active)
same,normalized growth,"locus YHR129C, strain ARP1, stronger effect = lower value",0.61 (active)
same,normalized growth,"locus YHR142W, strain chs7, stronger effect = lower value",0.512 (active)
same,normalized growth,"locus YHR200W, strain rpn10, stronger effect = lower value",0.889 (active)
same,normalized growth,"locus YIL066C, strain RNR3, stronger effect = lower value",0.708 (active)
same,normalized growth,"locus YIL073C, strain SPO22, stronger effect = lower value",0.963
same,normalized growth,"locus YIL125W, strain kgd1, stronger effect = lower value",0.911 (active)
same,normalized growth,"locus YIR030C, strain dcg1, stronger effect = lower value",0.773 (active)
same,normalized growth,"locus YJL092W, strain hpr5, stronger effect = lower value",0.932
same,normalized growth,"locus YJL095W, strain BCK1 (second series), stronger effect = lower value",0.799 (active)
same,normalized growth,"locus YJL095W, strain BCK1, stronger effect = lower value",0.352 (active)
same,normalized growth,"locus YJL115W, strain asf1, stronger effect = lower value",1.02
same,normalized growth,"locus YJL129C, strain trk1, stronger effect = lower value",0.648 (active)
same,normalized growth,"locus YJL134W, strain LCB3, stronger effect = lower value",0.977
same,normalized growth,"locus YJL154C, strain vps35, stronger effect = lower value",0.982
same,normalized growth,"locus YJL164C, strain tpk1, stronger effect = lower value",0.747 (active)
same,normalized growth,"locus YJL166W, strain qcr8, stronger effect = lower value",0.679 (active)
same,normalized growth,"locus YJL168C, strain set2, stronger effect = lower value",0.985
same,normalized growth,"locus YJL187C, strain SWE1 (second series), stronger effect = lower value",0.837 (active)
same,normalized growth,"locus YJL187C, strain SWE1, stronger effect = lower value",0.877 (active)
same,normalized growth,"locus YKL009W, strain mrt4, stronger effect = lower value",0.925
same,normalized growth,"locus YKL068W, stronger effect = lower value",0.982
same,normalized growth,"locus YKL085W, strain MDH1 (second series), stronger effect = lower value",0.909 (active)
same,normalized growth,"locus YKL085W, strain MDH1, stronger effect = lower value",0.909 (active)
same,normalized growth,"locus YKL160W, strain elf1, stronger effect = lower value",0.95
same,normalized growth,"locus YKL190W, strain CNB1, stronger effect = lower value",0.851 (active)
same,normalized growth,"locus YKR001C, strain vps1, stronger effect = lower value",0.381 (active)
same,normalized growth,"locus YKR026C, strain gcn3, stronger effect = lower value",0.971
same,normalized growth,"locus YKR091W, strain srl3, stronger effect = lower value",0.991
same,normalized growth,"locus YLL001W, strain dnm1, stronger effect = lower value",0.848 (active)
same,normalized growth,"locus YLL026W, stronger effect = lower value",0.848 (active)
same,normalized growth,"locus YLL041C, strain sdh2, stronger effect = lower value",0.984
same,normalized growth,"locus YLR027C, strain aat2, stronger effect = lower value",0.72 (active)
same,normalized growth,"locus YLR039C, strain RIC1, stronger effect = lower value",0.444 (active)
same,normalized growth,"locus YLR058C, strain SHM2, stronger effect = lower value",0.782 (active)
same,normalized growth,"locus YLR102C, strain apc9, stronger effect = lower value",0.847 (active)
same,normalized growth,"locus YLR221C, strain rsa3, stronger effect = lower value",0.674 (active)
same,normalized growth,"locus YLR258W, strain gsy2, stronger effect = lower value",0.824 (active)
same,normalized growth,"locus YLR262C, strain YPT6 (second series), stronger effect = lower value",0.584 (active)
same,normalized growth,"locus YLR268W, strain sec22, stronger effect = lower value",0.693 (active)
same,normalized growth,"locus YLR320W, strain mms22, stronger effect = lower value",0.65 (active)
same,normalized growth,"locus YLR342W, strain FKS1 (second series), stronger effect = lower value",0.812
same,normalized growth,"locus YLR342W, strain FKS1, stronger effect = lower value",0.907 (active)
same,normalized growth,"locus YLR357W, strain rsc2, stronger effect = lower value",1.01
same,normalized growth,"locus YLR370C, strain arc18, stronger effect = lower value",0.965
same,normalized growth,"locus YLR371W, strain rom2, stronger effect = lower value",0.519 (active)
same,normalized growth,"locus YLR384C, strain iki3, stronger effect = lower value",1
same,normalized growth,"locus YLR418C, strain cdc73, stronger effect = lower value",0.214 (active)
same,normalized growth,"locus YML016C, strain PPZ1, stronger effect = lower value",0.904 (active)
same,normalized growth,"locus YML032C, strain rad52, stronger effect = lower value",0.63 (active)
same,normalized growth,"locus YML120C, strain ndi1, stronger effect = lower value",0.467 (active)
same,normalized growth,"locus YML124C, strain tub3, stronger effect = lower value",0.858 (active)
same,normalized growth,"locus YMR058W, strain fet3, stronger effect = lower value",0.834 (active)
same,normalized growth,"locus YMR078C, strain ctf18, stronger effect = lower value",0.537 (active)
same,normalized growth,"locus YMR125W, strain sto1, stronger effect = lower value",0.866 (active)
same,normalized growth,"locus YMR129W, stronger effect = lower value",0.915 (active)
same,normalized growth,"locus YMR205C, strain PFK2, stronger effect = lower value",0.664 (active)
same,normalized growth,"locus YMR223W, strain ubp8, stronger effect = lower value",0.792 (active)
same,normalized growth,"locus YMR231W, strain pep5, stronger effect = lower value",0.999
same,normalized growth,"locus YMR263W, strain SAP30, stronger effect = lower value",0.866 (active)
same,normalized growth,"locus YMR307W, strain GAS1, stronger effect = lower value",0.48 (active)
same,normalized growth,"locus YNL067W, strain RPL9B, stronger effect = lower value",0.938
same,normalized growth,"locus YNL071W, strain lat1, stronger effect = lower value",0.484 (active)
same,normalized growth,"locus YNL128W, strain TEP1, stronger effect = lower value",0.906
same,normalized growth,"locus YNL209W, strain ssb2, stronger effect = lower value",0.935
same,normalized growth,"locus YNL233W, strain BNI4, stronger effect = lower value",0.635 (active)
same,normalized growth,"locus YNL248C, strain rpa49, stronger effect = lower value",0.973
same,normalized growth,"locus YNL250W, strain rad50, stronger effect = lower value",1.05
same,normalized growth,"locus YNL271C, strain bni1, stronger effect = lower value",0.976
same,normalized growth,"locus YNL298W, strain CLA4, stronger effect = lower value",0.95
same,normalized growth,"locus YNL307C, strain MCK1, stronger effect = lower value",0.24 (active)
same,normalized growth,"locus YNL322C, strain KRE1 (second series), stronger effect = lower value",1.03
same,normalized growth,"locus YNL322C, strain KRE1, stronger effect = lower value",0.88 (active)
same,normalized growth,"locus YNR049C, strain mso1, stronger effect = lower value",0.987
same,normalized growth,"locus YNR052C, strain pop2, stronger effect = lower value",0.546 (active)
same,normalized growth,"locus YOL012C, strain htz1",0.365
same,normalized growth,"locus YOL147C, strain pex11, stronger effect = lower value",0.481 (active)
same,normalized growth,"locus YOR001W, strain rrp6, stronger effect = lower value",0.797 (active)
same,normalized growth,"locus YOR061W, strain CKA2, stronger effect = lower value",0.939
same,normalized growth,"locus YOR069W, strain VPS5, stronger effect = lower value",0.896 (active)
same,normalized growth,"locus YOR070C, strain gyp1, stronger effect = lower value",0.793 (active)
same,normalized growth,"locus YOR080W, strain dia2, stronger effect = lower value",0.946
same,normalized growth,"locus YOR083W, strain WHI5, stronger effect = lower value",0.876 (active)
same,normalized growth,"locus YOR106W, strain vam3, stronger effect = lower value",0.883
same,normalized growth,"locus YOR136W, strain idh2, stronger effect = lower value",0.867 (active)
same,normalized growth,"locus YOR144C, strain elg1, stronger effect = lower value",0.592 (active)
same,normalized growth,"locus YOR184W, strain ser1, stronger effect = lower value",0.217 (active)
same,normalized growth,"locus YOR265W, strain rbl2, stronger effect = lower value",0.919 (active)
same,normalized growth,"locus YOR270C, strain vph1, stronger effect = lower value",0.549 (active)
same,normalized growth,"locus YOR290C, strain snf2, stronger effect = lower value",0.631 (active)
same,normalized growth,"locus YOR316C, strain cot1, stronger effect = lower value",0.924
same,normalized growth,"locus YPL051W, strain arl3, stronger effect = lower value",0.787 (active)
same,normalized growth,"locus YPL078C, strain atp4, stronger effect = lower value",0.802 (active)
same,normalized growth,"locus YPL106C, strain sse1, stronger effect = lower value",0.913
same,normalized growth,"locus YPL240C, strain hsp82, stronger effect = lower value",0.853 (active)
same,normalized growth,"locus YPR119W, strain clb2, stronger effect = lower value",0.735 (active)
same,normalized growth,"locus YPR141C, strain kar3, stronger effect = lower value",0.977
same,normalized growth,"locus YPR163C, strain tif3, stronger effect = lower value",0.463 (active)
same,normalized growth,"locus YPR167C, strain met16, stronger effect = lower value",0.751 (active)
same,normalized growth,"strain wtn01, stronger effect = lower value",0.747 (active)
